An excerpt weighted towards active compounds, which were near 3.8% of everything screened.
ATXN viability: viability counter-screen for ATXN expression inhibitors | S2 cells (HEK-293 line with an ATXN2-luciferase reporter) viability, CellTiter-Fluor protease fluorescence, 24 h | Potency, µM (series often up to 56.7 µM), usual class: cytotoxic | 0.49% of 400,000 active; note: nearly all actives have a fitted effect of over 40% in size
Nrf2 inh: Nrf2 pathway inhibition; A549 ARE-Fluc reporter, luciferase luminescence, 18-24 h; Potency, µM (highest dose often 46 µM), for the others: at the top dose activity change, negative = inhibition, actives largely listed as inhibitors; 2.1% of 360,000 active; note: % is set by controls: 0 for no effect and ±100 for the full control effect; nearly all actives have a fitted effect of over 60% in size
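Two sequential reads on A549 ARE_Fluc cells exposed to compound for 18-24 h: a CellTiter-Fluor fluorescence read for viability, then a luciferase luminescence read for Nrf2/ARE activity.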
HepG2 viability: kills HepG2 cells in TGF-b inhibitor counter-screen; HepG2 CAGA-GFP viability, ATP luminescence, 18 h; Potency, µM (titrated, usually from 46.1 µM), inactives show at the highest dose activity change, negative = cytotoxicity, usual class: cytotoxic; 0.76% of 410,000 active
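CellTiter-Glo luminescence gave cytotoxicity after 18 hours at 37 degrees C. The cells were HepG2 CAGA-GFP in 1% FBS DMEM, stimulated with 500 pg/mL TGF-beta after compound addition. %Activity was normalised to no-cell wells (complete cell-killing) and DMSO (no toxicity), and curves were fitted and classified.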
A549 tox: counter-screen for Nrf2 inhibitors: cytotoxicity in A549 cells; 0.16% of 390,000 active; AID 504648; A549 ARE-Fluc cells, CellTiter-Fluor viability, 18-24 h; Potency, µM (titrated, usually from 46 µM), inactives show at the top dose activity change, negative = cytotoxicity, usual class: inhibitors; note: % is set by controls: 0 for no effect and ±100 for the full control effect
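Cytotoxicity counterscreen: CellTiter-Fluor fluorescence was measured in A549 ARE_Fluc cells after 18-24 h of compound exposure in a concentration series. The subsequent BugLite luminescent read reports ARE-luciferase activity.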
TGFb inhibitor: blocks TGF-b signaling | HepG2 CAGA-GFP TGF-b/SMAD3 reporter, GFP fluorescence, 18 h; TGF-beta stimulated, 500 pg/mL final | Potency, µM (series often up to 46.1 µM), inactives show top-dose activity, negative = inhibition, actives largely listed as inhibitors | 1.2% of 410,000 active | AID 588855; note: % is set by controls: 0 for no effect and ±100 for the full control effect; nearly all actives have a fitted effect of over 65% in size
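Per well, imaged GFP fluorescence of HEPG2 CAGA-GFP cells gives the signal; cells get compound, then TGF-beta (500 pg/mL final), 18 h at 37 degrees C; %Activity versus -TGF-beta and +DMSO controls.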
ATXN2 expr inh: reduces ATXN2 reporter expression in HEK-293 cells | 0.72% of 360,000 active | HEK-293 ATXN2-luciferase reporter, luminescence, 24 h | Potency, µM (top dose mostly 57 µM), without a hit: top-dose activity change, negative = inhibition, usual class: inhibitors; note: % is set by controls: 0 for no effect and ±100 for the full control effect; nearly all actives have a fitted effect of over 55% in size
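qHTS (up to 57 uM final) was run with 24 h compound exposure of reporter cells at 37 °C. Each well was multiplexed: SteadyGlo luminescence measured ATXN2-luciferase expression after a fluorogenic Gly-Phe-AFC viability readout (25 uM final).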
Numbers without * were called inactive; i = inactive; u = inconclusive; x = not tested or not shown; ! = repeats disagree; [ ] = dose if it differs, or a comment. Calls come from the whole dose curve; as a rule, active = well fitted curve in the direction sought with a large enough effect; inconclusive = small, poorly fitted or top-dose-only effect, or another doubt; inactive = no such curve, though single readings can be large; an effect the other way counts as inactive or inconclusive. Potency is the fitted concentration of half-maximal effect.

SMILES | ATXN viability | Nrf2 inh | HepG2 viability | A549 tox | TGFb inhibitor | ATXN2 expr inh
CC(NCCCOc1cccc2ccccc12)c1ccccc1 (stereo not drawn) | u | -27% | 20µM* | -6% | u | x
CC(C)Cn1c(N)c(C(=O)COC(=O)c2ccc(Br)cc2)c(=O)n(C)c1=O | i | u | -6% | -16% | -25% | u
CN(c1ccccc1)S(=O)(=O)c1cccc(NC(=O)Cc2n[nH]c(=O)c3ccccc23)c1 | i | 16µM* | -23% | -9% | -16% | -20%
CCOC(=O)[C@H]1[C@H]2COc3ccc(Br)cc3[C@H]2N2C(=O)CN(Cc3ccc(Cl)cc3)C(=O)[C@@]12C | i | 26µM* | -12% | -12% | u | -25%
Cc1ccc(-c2nnc(Nc3ccc(C(N)=O)cc3)c3ccccc23)cc1S(N)(=O)=O | i | x | -23% | -12% | -3% | -12%
O=C(O)c1ccc(N=Nc2c(O)[nH]c3ccccc23)cc1 | i | u | -53% | u | -2% | -28%
C(=C\c1ccccc1)/CN1CCN(C(c2ccccc2)c2nnnn2C2CCCC2)CC1 (stereo not drawn) | u | x | -8% | x | u | -35%
O=C(NCCN1CCOCC1)C(=O)NCC1OCCCN1S(=O)(=O)c1cc(F)ccc1F (stereo not drawn) | i | 1% | -6% | -1% | -3% | 0%
CN1/C(=C\C=C2/SC(=S)N(CC(=O)O)C2=O)C(C)(C)c2ccccc21 | i | 4.1µM* | -19% | 9.2µM* | 103% | x
CC(C)Cc1nc(N2CCN(C(=O)c3ccccc3)CC2)c(C#N)c2c1CCC2 | i | 23µM* | -84% | x | u | -19%
Brc1csc(/C=N/Nc2nc3ccccc3s2)c1 | i | u | -12% | -3% | -34% | 73%
C=C[C@@H]1c2cc(C)ccc2N(S(=O)(=O)c2ccc(C)cc2)[C@H](c2ccccc2C(F)(F)F)C1(C#N)C#N | i | -2% | -3% | 12% | -8% | -7%
COCCNc1nc2c(c(=O)n(C)c(=O)n2C)n1Cc1cccc(C(F)(F)F)c1 | i | 16µM* | -2% | -20% | u | -9%
CCc1ccc(CNC(=O)CSc2c3c(nc4ccc(Cl)cc24)CCCC3)cc1 | x | 2% | -18% | -3% | -19% | x
CCOC(=O)C1CCN(C(=O)c2oc3ccc(S(=O)(=O)N4CC(C)CC(C)C4)cc3c2C)CC1 (stereo not drawn) | i | 18µM* | -16% | u | -16% | -19%
CCCN(C)C[C@H]1OCc2cnnn2CCCC(=O)N([C@H](C)CO)C[C@@H]1C | i | x | 0% | x | -11% | 11%
COc1cc(-c2nnc(NC(=O)CCS(=O)(=O)c3ccccc3)o2)cc(OC)c1OC | u | 4% | -40% | -26% | 11µM* | 57%
N#CNC(=Nc1cccc(F)c1)SCc1ccccc1 | i | -24% | -49% | 2% | -15% | x
COc1ccc(CCNC(=O)c2cc(Nc3ccccc3)nc3ccccc23)cc1OC | x | x | -5% | -17% | 0% | x
CCN(CC)S(=O)(=O)c1ccc(NC=C(C#N)C#N)cc1 | i | -5% | 26% | -12% | 7% | -13%
CCCCc1c(Cc2ccccc2)ncn1CCc1ccccc1OC | x | x | x | x | x | 14µM*
COCCn1ccc2c(OCC(=O)Nc3cccc(NC(C)=O)c3)cccc2c1=O | i | -5% | 18µM* | -2% | -4% | 3%
COc1ccc(OC)c(CC2C(=O)Nc3ccc(Br)cc32)c1 (stereo not drawn) | x | 23µM* | -53% | 0% | u | x
CC(C)=CCC[C@H](C)C[C@@H]1Cc2[nH][nH]c(=O)c2[C@@H](c2ccc(F)cc2)O1 | u | x | x | x | x | -3%
Cc1ccc(OCc2cc(C(=O)N3CCCCCCC3)no2)cc1C | i | u | -18% | 0% | -7% | 18%
SMILES | ATXN viability | Nrf2 inh | HepG2 viability | A549 tox | TGFb inhibitor | ATXN2 expr inh
CCC(CC)C(=O)Nc1cc(-c2cccc(C)c2)nn1-c1ccccc1 | i | x | -7% | 9% | -19% | -3%
Cc1sc(NC(=O)CN2CCOCC2)nc1-c1ccc2c(c1)CCN2S(=O)(=O)c1ccccc1 | i | 2.6µM* | -26% | -13% | u | -21%
O=c1[nH]c(C2CCN(S(=O)(=O)c3ccccc3F)CC2)nc2c1nnn2Cc1ccc2c(c1)OCCO2 | u | 9% | -8% | 1% | 7% | x
COc1cc(CNc2ccc(N3CCN(C(C)=O)CC3)cc2)ccc1OCc1ccc(F)cc1 | u | 16µM* | -16% | -19% | u | -29%
C[C@H](CO)N1C[C@H](C)[C@@H](CN(C)S(=O)(=O)c2cccs2)Oc2c(NC(=O)C3CC3)cccc2C1=O | i | 6% | 0% | -3% | 1% | 3%
CCN1CCC(N(Cc2ccc(F)cc2)C(=O)Nc2ccc(C)c(F)c2)CC1 | x | 11% | -48% | -3% | x | x
Cc1ccc(S(=O)(=O)Nc2cc3c(C(=O)OCc4ccccc4)c(C)oc3c3ccccc23)c(C)c1 | i | -3% | -29% | 3% | -19% | 9%
CCCCc1nn2c(=O)cc(COC(=O)c3ccc(NC(=O)c4cccs4)cc3)nc2s1 | x | x | -25% | u | -12% | x
COC(=O)c1c(C)[nH]c(C(=O)OCC(=O)c2c(N)n(CC(C)C)c(=O)n(C)c2=O)c1C | i | 15µM* | -3% | -14% | -18% | u
C=CCCn1c(Cl)c(C#N)sc1=O | x | 5% | -47% | 2% | -21% | x
CC1CCN(C(=O)C(=O)Nc2sc3c(c2C(N)=O)CC(C)(C)OC3)CC1 | i | -7% | -4% | 2% | 4% | 9%
COc1ccc(NC(=O)N(C)[C@H]2C[C@H]3c4[nH]c5ccc(-c6ccc(OC)cc6)cc5c4CCN3C[C@H]2[C@H](C)O)cc1 | x | x | -103% | x | u | 22µM*
O=C(Nc1ccccc1)Nc1cc(OCC(F)(F)F)cc(OCC(F)(F)F)c1 | i | u | 11µM* | u | u | -10%[11.3 µM]
Cc1noc(C)c1C(=O)NCCc1c(C)[nH]c2ccccc12 | i | 3% | -11% | 2% | 0% | -6%
COc1ccc2nc(C)cc(Nc3ccc(Cl)c(Cl)c3)c2c1 | 22µM* | u | 11µM* | -13% | u | 25µM*
